High-throughput results: PubChem, National Center for Advancing Translational Sciences (NCATS)
DRD3 antagonist: D3 dopamine receptor (human) antagonism. D3R cells, DiscoveRx beta-arrestin luminescence, antagonist mode; stronger effect = lower value. AID 652054. hit rate 2.5% among 360,000. P35462. max response, negative = inhibition, %; in the data active = max response below about -50%; inconclusive = no clear call, values can overlap the other calls; also: % is scaled to controls: 0 for no effect and ±100 for the full control effect
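Cells expressing the human receptor were seeded at 1500 cells/well, incubated overnight at 37 degrees C in 5% CO2, then exposed to library compounds with dopamine controls for 90 minutes at 37 degrees C before luminescent detection.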
GLP-1R inv ag: GLP-1 receptor (human) inverse agonism; hit rate 1.6% among 410,000; Potency, µM (doses to about 38.3 µM), for the others: top-dose activity change, negative = inhibition, most hits filed as inhibitors; P43220; HEK293 GLP-1R CRE-luciferase, luminescence, 24 h; GLP-1R form is constitutively active; AID 624417; also: potency is read from the fitted curve at half-maximal effect; % is scaled to controls: 0 for no effect and ±100 for the full control effect; nearly all actives have a fitted effect of over 55% in size
Target sequence (P43220 whole entry, looked up): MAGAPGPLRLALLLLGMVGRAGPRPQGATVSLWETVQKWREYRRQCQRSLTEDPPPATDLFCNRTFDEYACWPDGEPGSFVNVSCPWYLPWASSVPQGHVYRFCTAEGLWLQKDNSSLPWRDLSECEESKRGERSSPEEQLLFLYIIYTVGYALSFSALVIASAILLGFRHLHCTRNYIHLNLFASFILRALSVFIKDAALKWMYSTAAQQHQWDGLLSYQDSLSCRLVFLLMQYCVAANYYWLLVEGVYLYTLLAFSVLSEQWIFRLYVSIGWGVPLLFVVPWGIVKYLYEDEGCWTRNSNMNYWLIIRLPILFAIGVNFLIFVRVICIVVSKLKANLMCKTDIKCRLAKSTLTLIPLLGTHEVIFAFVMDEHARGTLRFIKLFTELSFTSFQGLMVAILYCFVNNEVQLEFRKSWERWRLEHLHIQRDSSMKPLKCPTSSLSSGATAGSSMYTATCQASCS
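Readout was luciferase luminescence, measured 12 min after detection reagent at room temperature. Beforehand, GLP-1R reporter HEK293 cells had sat 12 h, then received compounds for 24 hr at 37 deg C.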
GLP1R ag: activates the human GLP-1 receptor; hit rate 0.007% among 380,000; P43220; HEK293 GLP-1R CRE-luciferase, luminescence, 4-6 h; cells express a hypersensitive GLP-1R form; Potency, µM (highest dose often 45.6 µM), inactives show top-dose activation, most hits filed as activators; also: potency is read from the fitted curve at half-maximal effect; % of control where 0% means no effect
D3 ag: agonists of human D3 dopamine receptor; P35462; D3R DiscoveRx beta-arrestin cells, luminescence, 90 min; max activation, %; hit rate 0.58% among 410,000; AID 652048; in the data active = max activation above about 30%; also: 0% is about no effect
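Agonist mode: compounds and dopamine controls were applied to plated cells for 90 min at 37 degrees C after an overnight attachment at 1500 cells/well. Luminescent read-out followed 30 - 60 minutes at room temperature with DiscoveRx detection reagent.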
* marks the source's active call; other numbers are inactive results. Most compounds without a hit are left out; they make up all but 4.3% or so of the library. Unless noted, calls follow the shape of the dose curve; as a rule, active = well fitted curve in the direction sought with a large enough effect; inconclusive = small, poorly fitted or top-dose-only effect, or another doubt; inactive = no such curve, though single readings can be large; an effect the other way counts as inactive or inconclusive.

Screening Cc1ccc([C@@H]2CC=C(C(=O)O)[C@H](c3ccc(Br)cc3)N2S(=O)(=O)c2ccccc2C)cc1 returned DRD3 antagonist -9, GLP-1R inv ag 11µM*, GLP1R ag -1% and D3 ag -11.
`CCN(CC)CC(O)c1ccc2ccc3ccc(O)cc3c2c1` (configuration not stated) gave DRD3 antagonist 5, GLP-1R inv ag 11µM*, GLP1R ag -4% and D3 ag -4.
For CCOC(=O)CN1C(=O)C(C)(C)Oc2ccc(C(=O)Nc3ccccc3OC)cc21 the results were DRD3 antagonist -95*, GLP-1R inv ag 0%, GLP1R ag 0% and D3 ag 3.
For COc1cc(CNc2ccc(N3CCOCC3)cc2)cc(Br)c1OC the results were DRD3 antagonist -13, GLP-1R inv ag 5%, GLP1R ag 9% and D3 ag 0.
Screening Cc1cccc(NCC(=O)N/N=C\c2c[nH]c3ccccc23)c1 returned DRD3 antagonist 9, GLP-1R inv ag 10µM*, GLP1R ag 0% and D3 ag -5.
`C#CCOCCOCCOCCNc1nc(N2CCN(C(=O)[C@H]([C@@H](C)O)n3cc(CCCCN)nn3)CC2)nc(N2CCN(C(=O)[C@H](CCCCN)n3cc(CC(C)O)nn3)CC2)n1` (some centres not stated) gave DRD3 antagonist -52*, GLP-1R inv ag 4%, GLP1R ag -4% and D3 ag -11.
For COc1ccc(-n2cnnc2SCC(=O)Nc2cc(C(C)(C)C)nn2-c2ccccc2)cc1 the results were DRD3 antagonist -56*, GLP-1R inv ag -21%, GLP1R ag 0% and D3 ag 10.
`Cc1ccc(C23CC4CC(CC(C(=O)N5CCN(C)CC5)(C4)C2)C3)cc1` gave DRD3 antagonist -55*, GLP-1R inv ag 8.9µM*, GLP1R ag 9% and D3 ag -20.
Screening CCOC(=O)C1CCCN(Cc2nc(N)nc(Nc3ccccc3)n2)C1 (configuration not stated) returned DRD3 antagonist -60*, GLP-1R inv ag 0%, GLP1R ag 11% and D3 ag -23.
`CN1CCN(C(=O)c2cc3sc4ccccc4c3s2)CC1` gave DRD3 antagonist -20, GLP-1R inv ag inconclusive, GLP1R ag 7% and D3 ag -22.
Screening CN(C)CCOC(=O)C12CC3(C)CC(C)(CC(C)(C3)C1)C2 returned DRD3 antagonist -84*, GLP-1R inv ag 0%, GLP1R ag 3% and D3 ag -23.
Screening C/C(N)=N\S(=O)(=O)c1ccc(Cl)cc1 returned DRD3 antagonist 4, GLP-1R inv ag 24%, GLP1R ag 0% and D3 ag -2.
Screening CCCCOc1ccccc1Cn1c(=O)oc2ccccc21 returned DRD3 antagonist -3, GLP-1R inv ag 5.6µM*, GLP1R ag -9% and D3 ag -3.
For COc1ccc(Cl)cc1-c1cc(C(=O)NCc2ccccc2)[nH]n1 the results were DRD3 antagonist -59*, GLP-1R inv ag inconclusive, GLP1R ag 5% and D3 ag -23.
COc1cc(C(=O)N2CCNC(=O)C2CC(=O)Nc2ccc(C)c(C)c2)cc(OC)c1OC (configuration not stated) was read as GLP-1R inv ag -14%, GLP1R ag 0% and D3 ag 8.
For COc1ccc(C(O)c2nc(-c3cccc(F)c3)cs2)cc1 (configuration not stated) the results were DRD3 antagonist 14, GLP-1R inv ag inconclusive, GLP1R ag 2% and D3 ag 7.
CC(=O)O[C@@H]1[C@@H](O)[C@@H](O)[C@H](Oc2c(-c3ccc(O)cc3)oc3c(CC=C(C)C)c(O)cc(O)c3c2=O)O[C@H]1C was read as DRD3 antagonist 43, GLP-1R inv ag -23%, GLP1R ag -4% and D3 ag 14.
For CCc1c(C(=O)N/N=C/c2sccc2C)nnn1-c1nonc1N the results were DRD3 antagonist 6, GLP-1R inv ag 6%, GLP1R ag 8% and D3 ag -2.
For CC(=O)Nc1cc(C(=O)N2CCCC2)ccc1Sc1ccc(C)cc1 the results were DRD3 antagonist 34, GLP-1R inv ag 0%, GLP1R ag -6% and D3 ag 41*.
Cc1noc(/C=C/c2ccccc2F)c1S(=O)(=O)N1CCC(C(=O)NCc2ccco2)CC1 was read as GLP-1R inv ag 13% and D3 ag -6.
CC[n+]1ccc(C(=O)NCc2ccccc2)cc1 was read as DRD3 antagonist 4, GLP-1R inv ag -2%, GLP1R ag -1% and D3 ag 16.
C=C(CN(C)C)C(=O)c1cc(C)ccc1C was read as DRD3 antagonist -88*, GLP-1R inv ag inconclusive, GLP1R ag -14% and D3 ag -18.
For COC(=O)c1ccc(C2c3[nH]c4ccccc4c3C[C@H]3C(=O)N(C4CCN(Cc5ccccc5)CC4)CC(=O)N23)cc1 (some centres not stated) the results were DRD3 antagonist -61*, GLP-1R inv ag 10µM*, GLP1R ag -1% and D3 ag -21.
Screening Nc1nc(-c2cccnc2)nc(N2CCCCC2)n1 returned DRD3 antagonist 5, GLP-1R inv ag 4%, GLP1R ag 15% and D3 ag 33*.
For COc1cc(-c2nnc(SCC(=O)N3CCCc4ccccc43)o2)cc(OC)c1OC the results were GLP-1R inv ag inconclusive and D3 ag 15.
`COc1ccc(C2NC(=S)NC(C)=C2C(=O)c2ccccc2)cc1OC` (configuration not stated) gave DRD3 antagonist -2, GLP-1R inv ag 34%, GLP1R ag 20% and D3 ag 6.
Screening CN(C)CCOc1ccccc1Cc1ccccc1 (tested in a mixture with another compound) returned GLP1R ag 7% and D3 ag -19.
Cc1ccc(S(=O)(=O)c2c(C)nn(-c3ccccc3)c2OC(=O)c2ccccc2F)cc1 was read as GLP-1R inv ag -7%, GLP1R ag -2% and D3 ag -3.
For c1ccc(-n2ncc3c(N4CCN(CCOc5cccc6ccccc56)CC4)ncnc32)cc1 the results were DRD3 antagonist -10, GLP-1R inv ag 7%, GLP1R ag 21% and D3 ag 40*.
`COc1ccccc1N(CC(=O)Nc1cccc(C(F)(F)F)c1)S(C)(=O)=O` gave DRD3 antagonist -6, GLP-1R inv ag -15%, GLP1R ag 17% and D3 ag 4.
`O=C(NCC1CCCO1)C(=O)NCC(c1ccco1)N1CCN(c2ccccc2F)CC1` (configuration not stated) gave DRD3 antagonist 87, GLP-1R inv ag inconclusive, GLP1R ag -1% and D3 ag 51*.
Screening Cc1cc2nc(NC(=O)C3(C)CCN3C(=O)C(C)C)[nH]c2cc1C (configuration not stated) returned DRD3 antagonist -18, GLP-1R inv ag 9%, GLP1R ag -8% and D3 ag 66*.
For COc1cc(NC(=O)c2cc(C3CC3)nc3c2c(C)nn3-c2ccc(C)cc2)cc(OC)c1 the results were GLP-1R inv ag -9% and D3 ag 12.
For COc1ccccc1N1CCN(C(CNS(=O)(=O)c2cccs2)c2cccnc2)CC1 (configuration not stated) the results were DRD3 antagonist -50*, GLP-1R inv ag -10%, GLP1R ag 3% and D3 ag -7.
